Measured values published in PubChem BioAssay AID1159580 (chemical genetic matrix, 2015).
Screen size: about 5,500 compounds; about 2,000 (36%) were called active. Roughly 18% stayed inconclusive and do not appear here. Cut-off read from the data, not from the text of the source: active = normalized growth mostly below about 0.91 (no sharp cut-off); inconclusive = no clear call, values can overlap the other calls; inactive = mostly above about 0.92. This is one part of the list.

Assay: chemical genetic growth profiling, strain panel (AID 1159580);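 note: tested at 20 µM; growth read once vehicle control cultures reached saturation at 30 °C; 1 = growth at the plate median or of vehicle wells; lower values mean less growth of the strain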
Details: growth OD

Measured: normalized growth

Clc1ccc(C(c2ccc(Cl)cc2)C(Cl)(Cl)Cl)cc1
inactive: S. cerevisiae deletion strains, locus YJR043C, strain POL32, active compounds read low 0.996 | S. cerevisiae deletion strains, locus YJR075W, strain HOC1, active compounds read low 1.01 | S. cerevisiae deletion strains, locus YKL009W, strain mrt4, active compounds read low 0.992 | S. cerevisiae deletion strains, locus YKL068W, active compounds read low 1.02 | S. cerevisiae deletion strains, locus YKL085W, strain MDH1 (second series), active compounds read low 1.01 | S. cerevisiae deletion strains, locus YKL085W, strain MDH1, active compounds read low 1.01 | S. cerevisiae deletion strains, locus YKL160W, strain elf1, active compounds read low 1.01 | S. cerevisiae deletion strains, locus YKL190W, strain CNB1, active compounds read low 0.996 | S. cerevisiae deletion strains, locus YKR001C, strain vps1, active compounds read low 0.997 | S. cerevisiae deletion strains, locus YKR026C, strain gcn3, active compounds read low 1.01 | S. cerevisiae deletion strains, locus YKR091W, strain srl3, active compounds read low 1 | S. cerevisiae deletion strains, locus YLL001W, strain dnm1, active compounds read low 1.02 | S. cerevisiae deletion strains, locus YLL026W, active compounds read low 1.01 | S. cerevisiae deletion strains, locus YLL041C, strain sdh2, active compounds read low 1.01 | S. cerevisiae deletion strains, locus YLR027C, strain aat2, active compounds read low 1.01 | S. cerevisiae deletion strains, locus YLR039C, strain RIC1, active compounds read low 1.05 | S. cerevisiae deletion strains, locus YLR058C, strain SHM2, active compounds read low 1.02 | S. cerevisiae deletion strains, locus YLR102C, strain apc9, active compounds read low 0.992 | S. cerevisiae deletion strains, locus YLR221C, strain rsa3, active compounds read low 1.01 | S. cerevisiae deletion strains, locus YLR258W, strain gsy2, active compounds read low 1.01 | S. cerevisiae deletion strains, locus YLR262C, strain YPT6 (second series), active compounds read low 0.985 | S. cerevisiae deletion strains, locus YLR262C, strain YPT6, active compounds read low 0.999 | S. cerevisiae deletion strains, locus YLR268W, strain sec22, active compounds read low 1 | S. cerevisiae deletion strains, locus YLR320W, strain mms22, active compounds read low 0.99 | S. cerevisiae deletion strains, locus YLR330W, strain CHS5, active compounds read low 1.02 | S. cerevisiae deletion strains, locus YLR342W, strain FKS1 (second series), active compounds read low 1.04 | S. cerevisiae deletion strains, locus YLR342W, strain FKS1, active compounds read low 1.01 | S. cerevisiae deletion strains, locus YLR357W, strain rsc2, active compounds read low 1.03 | S. cerevisiae deletion strains, locus YLR370C, strain arc18, active compounds read low 1.01 | S. cerevisiae deletion strains, locus YLR371W, strain rom2, active compounds read low 0.995 | S. cerevisiae deletion strains, locus YLR384C, strain iki3, active compounds read low 1 | S. cerevisiae deletion strains, locus YLR418C, strain cdc73, active compounds read low 0.984 | S. cerevisiae deletion strains, locus YML016C, strain PPZ1, active compounds read low 1.03 | S. cerevisiae deletion strains, locus YML032C, strain rad52, active compounds read low 0.992 | S. cerevisiae deletion strains, locus YML120C, strain ndi1, active compounds read low 0.997 | S. cerevisiae deletion strains, locus YML124C, strain tub3, active compounds read low 1 | S. cerevisiae deletion strains, locus YMR058W, strain fet3, active compounds read low 1.01 | S. cerevisiae deletion strains, locus YMR078C, strain ctf18, active compounds read low 0.991 | S. cerevisiae deletion strains, locus YMR125W, strain sto1, active compounds read low 1.01 | S. cerevisiae deletion strains, locus YMR129W, active compounds read low 1.01 | S. cerevisiae deletion strains, locus YMR205C, strain PFK2, active compounds read low 0.977 | S. cerevisiae deletion strains, locus YMR223W, strain ubp8, active compounds read low 0.991 | S. cerevisiae deletion strains, locus YMR231W, strain pep5, active compounds read low 1.01 | S. cerevisiae deletion strains, locus YMR263W, strain SAP30, active compounds read low 1.02 | S. cerevisiae deletion strains, locus YMR307W, strain GAS1, active compounds read low 0.918 | S. cerevisiae deletion strains, locus YNL067W, strain RPL9B, active compounds read low 1.01 | S. cerevisiae deletion strains, locus YNL071W, strain lat1, active compounds read low 1.02 | S. cerevisiae deletion strains, locus YNL128W, strain TEP1, active compounds read low 1.02 | S. cerevisiae deletion strains, locus YNL153C, strain GIM3, active compounds read low 1.02 | S. cerevisiae deletion strains, locus YNL209W, strain ssb2, active compounds read low 1 | S. cerevisiae deletion strains, locus YNL233W, strain BNI4, active compounds read low 1.01 | S. cerevisiae deletion strains, locus YNL248C, strain rpa49, active compounds read low 1 | S. cerevisiae deletion strains, locus YNL250W, strain rad50, active compounds read low 1 | S. cerevisiae deletion strains, locus YNL271C, strain bni1, active compounds read low 0.997 | S. cerevisiae deletion strains, locus YNL298W, strain CLA4, active compounds read low 1.02 | S. cerevisiae deletion strains, locus YNL307C, strain MCK1, active compounds read low 0.963 | S. cerevisiae deletion strains, locus YNL322C, strain KRE1 (second series), active compounds read low 1.01 | S. cerevisiae deletion strains, locus YNL322C, strain KRE1, active compounds read low 1.02 | S. cerevisiae deletion strains, locus YNR049C, strain mso1, active compounds read low 1.01 | S. cerevisiae deletion strains, locus YNR052C, strain pop2, active compounds read low 0.991 | S. cerevisiae deletion strains, locus YOL006C, strain TOP1, active compounds read low 1.02 | S. cerevisiae deletion strains, locus YOL012C, strain htz1 1.14 | S. cerevisiae deletion strains, locus YOL147C, strain pex11, active compounds read low 1 | S. cerevisiae deletion strains, locus YOR001W, strain rrp6, active compounds read low 1.01 | S. cerevisiae deletion strains, locus YOR061W, strain CKA2, active compounds read low 1.01 | S. cerevisiae deletion strains, locus YOR069W, strain VPS5, active compounds read low 1.01 | S. cerevisiae deletion strains, locus YOR070C, strain gyp1, active compounds read low 1.01 | S. cerevisiae deletion strains, locus YOR080W, strain dia2, active compounds read low 1.01 | S. cerevisiae deletion strains, locus YOR083W, strain WHI5, active compounds read low 1.01 | S. cerevisiae deletion strains, locus YOR106W, strain vam3, active compounds read low 0.988 | S. cerevisiae deletion strains, locus YOR136W, strain idh2, active compounds read low 0.99 | S. cerevisiae deletion strains, locus YOR144C, strain elg1, active compounds read low 1 | S. cerevisiae deletion strains, locus YOR184W, strain ser1, active compounds read low 0.982 | S. cerevisiae deletion strains, locus YOR265W, strain rbl2, active compounds read low 1.01 | S. cerevisiae deletion strains, locus YOR270C, strain vph1, active compounds read low 1.01 | S. cerevisiae deletion strains, locus YOR290C, strain snf2, active compounds read low 1 | S. cerevisiae deletion strains, locus YOR316C, strain cot1, active compounds read low 1.01 | S. cerevisiae deletion strains, locus YPL051W, strain arl3, active compounds read low 1 | S. cerevisiae deletion strains, locus YPL055C, strain LGE1, active compounds read low 0.989 | S. cerevisiae deletion strains, locus YPL078C, strain atp4, active compounds read low 1.01 | S. cerevisiae deletion strains, locus YPL106C, strain sse1, active compounds read low 1.03 | S. cerevisiae deletion strains, locus YPL240C, strain hsp82, active compounds read low 0.999 | S. cerevisiae deletion strains, locus YPL241C, strain CIN2, active compounds read low 1.02 | S. cerevisiae deletion strains, locus YPR119W, strain clb2, active compounds read low 0.998 | S. cerevisiae deletion strains, locus YPR141C, strain kar3, active compounds read low 1.01 | S. cerevisiae deletion strains, locus YPR163C, strain tif3, active compounds read low 0.998 | S. cerevisiae deletion strains, locus YPR167C, strain met16, active compounds read low 0.997 | S. cerevisiae deletion strains, strain wtn01, active compounds read low 0.997 | S. cerevisiae strains, strain wild type, active compounds read low 1.01
